Results filed as inconclusive are left out. Entries that show only a call come without a potency. Activity calls are given as the source filed them. Calls come from the whole dose curve; as a rule, active = well fitted inhibition curve with a large enough effect; inconclusive = small, poorly fitted or top-dose-only effect; inactive = no such curve, though single readings can be large or run the other way.
Biological target: Retinaldehyde dehydrogenase 3 (Homo sapiens) (UniProt P47895)
Experiment: qHTS for Inhibitors of the Aldehyde Dehydrogenase Family (ALDH1A3) Primary screen (AID 2061315)
Details: ALDH inhibition qHTS; series mostly up to 56 µM

| Structure (SMILES) | Potency |
| --- | --- |
| Cc1cccc(-c2[nH]ncc2-c2ccnc3ccccc23)n1 | inactive |
| CC1(C)CC[C@]2(C(=O)O[C@@H]3O[C@H](CO)[C@@H](O)[C@H](O)[C@H]3O)CC[C@]3(C)C(=CCC4[C@@]5(C)CC[C@H](O[C@@H]6O[C@H](C(=O)O)[C@@H](O)[C@H](O)[C@H]6O)C(C)(C)C5CC[C@]43C)C2C1 (stereo partly drawn) | inactive |
| FC(F)(F)c1cc(-c2ncn(/C=C\c3nnco3)n2)cc(C(F)(F)F)c1 | inactive |
| C=C1[C@H](OC(C)=O)[C@H]2[C@@H](OC(C)=O)[C@](C)(OC(C)=O)C[C@]2(OC(C)=O)C(=O)[C@H](C)/C=C/C(C)(C)C(=O)[C@H](OC(=O)C(C)CC)[C@H]1OC(C)=O (stereo partly drawn) | inactive |
| C=C(C)[C@@H]1CC[C@]2(CO)CC[C@]3(C)[C@H](CC[C@@H]4[C@@]5(C)CC[C@H](O)C(C)(C)[C@@H]5CC[C@]43C)[C@@H]12 | inactive |
| CC1=CC(=O)CC(C)(CO[C@@H]2O[C@H](CO)[C@@H](O)[C@H](O)[C@H]2O)C1(O)/C=C/C(C)=C/C(=O)O (stereo partly drawn) | inactive |
| C=C(C(=O)O)[C@@H]1CC[C@H](C)[C@@H]2CC(=O)C(C)=C2C1 | inactive |
| CCOc1nc2cccc(C(=O)O)c2n1Cc1ccc(-c2ccccc2-c2nn[nH]n2)cc1 | inactive |
| C=C[C@@]1(C)CCC2=C([C@H]1OC(C)=O)[C@H](OC(C)=O)CC1[C@](C)(C(=O)OC)CC[C@H](OC(C)=O)[C@]21C (stereo partly drawn) | inactive |
| CC(C)(C)c1ccc(C(=O)Nc2cn3cc(-n4ccnc4)ccc3n2)cc1 | inactive |
| COc1ccc(CCc2nc3cc(-c4c(C)noc4C)ccc3n2CC(C)N2CCOCC2)cc1Cl (stereo not drawn) | inactive |
| CC(C)C1(O[C@@H]2O[C@H](CO)[C@@H](O)[C@H](O)[C@H]2O)CC=C(CO)CC1 (stereo partly drawn) | inactive |
| CC1=C(C(=O)OC2OC(COC3OC(CO)C(O)C(O)C3O)C(O)C(O)C2O)C(C)(C)CCC1 (stereo not drawn) | inactive |
| Cc1cccc(N2CCN(C(=O)c3cc(S(=O)(=O)N(C)C)ccc3N3CCCC3)CC2)c1C | inactive |
| CCCCCOC(=O)Nc1nc(=O)n(C2O[C@H](C)[C@@H](O)[C@H]2O)cc1F (stereo partly drawn) | inactive |
| COc1ccc(CCC(=O)O)c(O[C@@H]2O[C@H](CO)[C@@H](O)[C@H](O)[C@H]2O)c1 | inactive |
| C/C=C(/C)C(=O)O[C@@H]1C[C@@H](OC(=O)CC(C)C)C2(C)C3C(=O)C=C(C)C2C3C1(C)C (stereo partly drawn) | inactive |
| CCC(C)C1NC(=O)C(Cc2ccccc2)NC(=O)C(CCCCCC(=O)C(O)CO)NC(=O)C2CCCCN2C1=O (stereo not drawn) | inactive |
